Screening results from PubChem BioAssay.
Hits are enriched below; roughly 3.3% of the tested compounds scored in any of these assays.
HCV inhibitor – blocks hepatitis C virus. actives 3.4% (n = 340,000). Potency, µM (series often up to 41.8 µM), for inactives: at the top dose activity change, negative = inhibition, hits mostly inhibitors. Huh7.5.1 HCVcc-Cre infection, luciferase reporter, 44 h; active means well fitted inhibition curve with a large enough effect; inconclusive means small, poorly fitted or top-dose-only effect, or another doubt; inactive means no such curve, though single readings can be large or run the other way
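After 44 h co-culture of compound, cells and HCVcc-Cre (~0.5 moi), substrate is added for 15 min at room temperature and luciferase measured over 15 sec. Cells were seeded at 1,000/well and pre-cultured 4 h.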
VACV Venus inh – inhibitors of vaccinia virus (Venus reporter); Vaccinia virus Venus reporter expression, fluorescence; AID 720580; actives 0.46% (n = 330,000); Potency, µM (titrated, usually from 36.5 µM), for inactives: top-dose activity change, negative = inhibition, usual class: inhibitors; calls by dose curve; tested in A549 cells; further: nearly all actives have a fitted effect of over 30% in size
Vaccinia mCherry – inhibitors of vaccinia virus infection (mCherry reporter signal). Vaccinia virus mCherry reporter infection, fluorescence. Potency, µM (highest dose often 36.5 µM), for inactives: top-dose activity change, negative = inhibition, hits mostly inhibitors. actives 0.63% (n = 310,000); calls by dose curve; tested in A549 cells; further: nearly all actives have a fitted effect of over 35% in size
Starred values were filed as active, the others as inactive; i = inactive; u = inconclusive; x = not tested or not shown; [ ] = another dose, or the depositor's remark. On the % scale 0 is the no-effect control and ±100 the full control effect; potency means the concentration at half of the fitted maximal effect.

SMILES | HCV inhibitor | VACV Venus inh | Vaccinia mCherry
Cc1ccccc1OCc1nnc(SCc2cc(=O)[nH]c3ccccc23)n1-c1ccccc1 | 3% | u | u
Cc1nc(Nc2ccncc2)c2oc3ccccc3c2n1 | 8.9µM* | x | x
CCOC(=O)C1CCCN(CC(=O)Nc2ccc(C(=O)Nc3ccccc3OC)cc2)C1 (stereo not drawn) | 11µM* | -13% | -1%
CCc1ccccc1N1C(=O)NC(=O)/C(=C\c2cc(C)n(C)c2C)C1=O | 4% | -26% | 10µM*
CC1=C(C(=O)N2CCOCC2)CC(CC(=O)NCCc2ccccn2)C(=O)N1CCC1=CCCCC1 (stereo not drawn) | x | 2% | 16%
O=C(c1cc(COc2cccc3cnccc23)on1)N1CCCC(CCCO)C1 (stereo not drawn) | 1.4µM* | x | x
CN(C(=O)C=Cc1ccco1)c1ccccc1 | 2% | -16% | -1%
O=C(Nc1cc(S(=O)(=O)Nc2ccccc2Cl)ccc1O)c1cc2c(s1)CCCC2 | -6% | x | x
CN(C)C(CNC(=O)c1cccc(S(=O)(=O)N(C)C)c1)c1ccccc1 (stereo not drawn) | 15% | -5% | i
COc1cccc(CNc2ncnc3sc(C(=O)N4CC5CCC4C5)c(C)c23)c1OC (stereo not drawn) | x | -15% | -22%
COc1ccc(N2C(=O)CN(Cc3cc(OC)c(OC)c(OC)c3)C2=S)cc1 | u | -19% | -5%
COc1ccc(Cn2c(C(=O)O)c(CNCCc3cc(OC)ccc3OC)c3ccc(C)cc32)cc1 | x | -15% | -9%
COc1ccc(OCC(=O)N2CCN(C(=O)c3cccc(OC)c3)CC2)cc1 | x | -3% | -12%
N#CC1=C2Sc3ccccc3N2CCCC1=O | 23% | 0% | -12%
CCOc1cc(/C=N/NC(=O)c2ccc(O)cc2)ccc1Oc1nc(Cl)ncc1F | -21% | x | x
COc1nc(OC)nc(Oc2ccc(Cl)cc2[N+](=O)[O-])n1 | u | -4% | i
C=CCn1c(O)c(N=NC(=S)Nc2ccc(OC)cc2)c2ccccc21 | u | -30% | -29%
Fc1ccc(CSc2ncnc3sc4c(c23)CCCC4)cc1 | 11µM* | x | x
CCc1nnc(NC(=O)CSc2nccn2Cc2ccccc2)s1 | x | -3% | -3%
COC(=O)c1ccccc1NC(=O)c1ccc(NC(=O)C2CCCO2)cc1 (stereo not drawn) | u | -9% | -1%
CCOC(=O)C1=C(C)NC(C)=C(C(=O)OC)C1c1ccco1 (stereo not drawn) | -10% | -10% | i
CCOC(=O)N1CCC(NC(=O)c2ccc3c(c2)N=C(CC)c2ccccc2S3)CC1 | 10µM* | -9%[7.34 µM] | -17%[7.34 µM]
CN1CCc2c(c3ccccc3n2C)C1 | -16% | -4% | -11%
O=C(NNc1ccccc1Br)C(O)(c1cccc(C(F)(F)F)c1)c1cccc(C(F)(F)F)c1 | u | u | 11µM*
Cc1ccc(-n2nnnc2-c2cnc(N3CCCC3)nc2C(F)(F)F)cc1 | 11µM* | u | u
SMILES | HCV inhibitor | VACV Venus inh | Vaccinia mCherry
OC1(c2cccnc2)CCN(Cc2ccc3c(c2)CN(Cc2cc(F)cc(F)c2)CCO3)CC1 | x | -8% | -11%
Cc1ccc(NC(=O)c2ccc(NC(=O)c3ccccc3)cc2)cc1C | x | 10µM* | u
O=S(=O)(c1ccc(SCc2ccc(Br)cc2)nc1)N1CCCCC1 | 17% | -14% | -14%
Clc1cccc(CN2CCN(Cc3ccco3)CC2)c1 | 16% | -12% | -8%
CCn1c(-c2cccnc2)nc2cc(NC(=O)COC)cc(C(=O)N3CCc4ccccc4C3)c21 | x | -7% | -12%
CCN(CC)S(=O)(=O)c1cc(NC(=S)NC(=O)C2CCCC2)ccc1C | 3.2µM* | x | x
Cc1cc(C)c2sc(NC(=O)c3ccc(S(=O)(=O)N4CCOCC4)cc3)nc2c1 | x | -15% | -14%
COC(=O)c1c(NC(=O)Cc2coc3cc(C)cc(C)c23)sc2c1CCC2 | x | -10% | -4%
Cc1noc(C)c1CSc1nc2ccccc2[nH]1 | 18% | u | x
OCC(O)C[n+]1cccc(Br)c1 (stereo not drawn) | x | -13% | 38%
N#Cc1c(/N=C/c2ccc(Br)s2)sc2c1CCC2 | 0% | -11% | -14%
COc1ccc(C(=O)Nc2cccc3c2CCCC3)cc1OC | -13% | x | x
CCOC(=O)c1ccc(NC(=O)c2ccc(C)c(S(=O)(=O)N3CCOCC3)c2)cc1 | 5µM* | u | u
COc1ccc(C(CNC(=O)c2cc(S(=O)(=O)N3CCN(c4ccccc4)CC3)ccc2Cl)N(C)C)cc1 (stereo not drawn) | 16µM* | x | x
c1ccc(-c2cc(CSc3nc4ccccc4[nH]3)on2)cc1 | 4µM* | u | x
Cn1c(=O)c2ccccc2n2c(CCl)nnc12 | -4% | -27% | -9%
COc1ccc(N2CCN(S(=O)(=O)c3ccc4c(c3)NC(=O)CC(=O)N4)CC2)cc1 | 0% | x | x
Cc1nnc(NC(=O)C2CCN(C(=O)c3ccsc3)CC2)s1 | x | -12% | -8%
Cc1ncc(CO)c(/C=N/NC(=O)c2ccc(Br)cc2)c1O | 9% | x | x
CCCCCCn1c(SCC#N)nc2ccccc2c1=O | x | -5% | 28%
CN(C)CCOc1ccc(-c2c(-c3ccccc3)sc3ccccc23)cc1 | u | 13µM* | u
COCCCn1c(SCc2cccc(C(F)(F)F)c2)nc2cc(OC)c(OC)cc2c1=N | 2% | x | x
COC(=O)C1CCN(S(=O)(=O)c2ccc(N3CCCCS3(=O)=O)cc2)CC1 | x | -13% | -8%
O=C(O)c1cnn2c1NC(c1cccs1)CC2C(F)(F)F (stereo not drawn) | 6% | -6% | x
COc1ccc2c(c1)CC(NC(=O)Nc1c(C)cc(C)cc1C)CO2 (stereo not drawn) | x | -9% | -16%
SMILES | HCV inhibitor | VACV Venus inh | Vaccinia mCherry
COc1ccc(-c2noc(C3CCCN(C(=O)c4ccccc4)C3)n2)cc1 (stereo not drawn) | u | -7%[7.34 µM] | -11%[7.34 µM]
CC(C)(C)c1ccc(S(=O)(=O)/N=C2\C=C(NS(=O)(=O)c3ccccc3)C(=O)c3ccccc32)cc1 | -19% | 7% | i
Cc1ccc(CNC(=O)CSc2nc(=O)[nH]c3c2CCCC3)cc1 | x | -6%[7.34 µM] | -7%[7.34 µM]
CC(C)Cn1cnc2c(Sc3c([N+](=O)[O-])ncn3C)nc(N)nc21 | -4% | u | u
COC(=O)[C@@H]1CCCN1Cc1ccc2c(c1)CN(Cc1nccs1)CCO2 | x | -10% | i
O=C(Cc1cccs1)Nc1cccc(-c2nc3cc4ccccc4cc3[nH]2)c1 | 11µM* | 10µM* | u
CCN1CCN(c2ccc(NC(=O)c3ccc([N+](=O)[O-])o3)cc2Cl)CC1 | u | u | 11µM*
Cc1ccc2[nH]c(=O)c3cc(C(=O)N(C)Cc4ccco4)sc3c2c1 | u | -7% | 0%
O=C(NCc1ccccc1F)C(=O)NCC(c1ccco1)S(=O)(=O)c1ccccc1 (stereo not drawn) | x | -7% | -15%
CCN(CC)c1ccc(-c2n[nH]c(=S)n2-c2ccccc2)cc1 | 11µM* | u | -18%
Cc1cc(/C=C(\C#N)C(=O)Nc2ccccc2)c(C)n1-c1ccc(F)cc1 | x | -15% | -1%
Cc1ccc(-c2cc(-c3ccc(F)cc3)n[nH]2)c(O)c1 | 13µM* | u | -29%
